# The panel holds about 83,000 compounds, 20% with a hit somewhere; the sample as a whole holds those more often.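 Testing used 96-well plates and a 48-hour single-concentration exposure. Example: -40 means 40% of the starting cells died.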 Values without a mark were called inactive. Activity calls are given as the source filed them. How the source made its calls: active means growth percent below 10; inactive means the rest.
# Test system: HL-60(TB) leukemia
# Assay: NCI-60 one-dose screen, 48 h (100 = growth as untreated, 0 = no growth, -100 = all killed)
# Settings: 10 µM unless noted
row,SMILES,growth
1,COc1ccc(C(=O)COc2ccc(/C=C3\COc4ccc(OC)cc4C3=O)cc2)cc1,59.4%
2,COc1ccc(C(=O)/C=C/c2cccc(Nc3ccnc4cc(Cl)ccc34)c2)cc1,51.7%
3,O=C(Nc1ccc(N2CCCCC2)c(Cl)c1)c1ccc(Br)o1,46.3%
4,C1=CC2=CC=C3C=CC=C4C(c5nc6c7ccccc7c7ccccc7c6[nH]5)=CC(=C1)C2C34 (stereo unspecified),111%
5,CC(=O)c1cccc(O)c1,100%
6,Brc1ccc(Nc2csc(-c3ccccn3)n2)cc1,99.6%
7,CC(=O)Oc1cc2cnc3c4cc(OC(C)=O)c(OC(C)=O)cc4ccc3c2cc1OC(C)=O,-2.79% (active)
8,CCC(=O)N1C/C(=C/c2ccc(Br)cc2)C(=O)/C(=C/c2ccc(Br)cc2)C1,-26.2% (active)
9,Fc1[nH]nc2ccc([C@@H]3Nc4ccc5[nH]ncc5c4[C@H]4C5CCC(C5)[C@@H]34)cc12 (stereo partly specified),14.4%
10,N/C(=N\c1nc2ccccc2[nH]1)NC(=O)Cc1cccc2ccccc12,82.4%
11,CCOC(=O)c1ccc(NCCC(=O)O)cc1,96.4%
12,COc1cccc(CNc2c3ccccc3nc3ccccc23)c1,40.9%
13,Cc1c(C(C)(C)O)cn2ncnc(Oc3ccc(NC(=O)Nc4ccc(Cl)c(C(F)(F)F)c4)cc3)c12,26.6%
14,CCCCC/C(C)=N\NC(N)=S,96.5%
15,CN=c1ccc2nc3ccc(N)cc3sc-2c1,-27.1% (active)
16,CCCNNC(=O)/C=C/c1ccc(CNCCc2c(C)[nH]c3ccccc23)cc1,33.3% [2.5 µM]
